Our source for the growth values is PubChem BioAssay (NCI).

Structures are written as SMILES. Compounds without any hit were thinned out: in the full panel of roughly 83,000, 20% have a hit.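 Assay: single dose, 48 h. Readout: percent growth (0 = no net growth; negative = cell death). Active: <10.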 A number with no mark means an inactive call. Calls of active or inactive are those of the source.

The assay deals with SF-295 CNS. Briefly: NCI-60 one-dose screen, 48 h (100 = growth as untreated, 0 = no growth, -100 = all killed). The following applies: 10 µM unless noted.
`CCCC[C@H](NC(=O)[C@H]1CCCCN1C)C(=O)N(C)[C@H](C[C@@H](OC(C)=O)c1nc(C(=O)N[C@@H](Cc2ccccc2)C[C@H](C)C(=O)OCC)cs1)C(C)C`: the growth was 16.9%.

With `O=C([O][Hg][CH2]C1OCCOC1[CH2][Hg][O]C(=O)c1ccccc1)c1ccccc1` (stereo not drawn), the growth was 112%.

As for `Cn1cc(-c2csc(-c3cn(CCN4CCOCC4)c4ccccc34)n2)c2cccnc21`, the growth is 72.2%.

For `O=C(O)c1c(Cl)n(Cc2ccc(O)cc2)c2ccc(O)cc12`, the growth was 101%.

Take `CCCCCCCCCCCCCCCCCCOc1ccccc1COP(=O)(O)OOCC[N+](C)(C)C`: the growth was 27.2%.

For the compound `CC(C)(C)N1CC1C#N` (stereo not drawn), the growth was 91.4%.

`COC(=O)[C@@H](C)C[C@H](Cc1ccc2ccccc2c1)NC(=O)c1csc([C@@H](C[C@H](C(C)C)N(C)C(=O)[C@@H](NC(=O)[C@H]2CCCCN2C)C(C)C)OC(C)=O)n1`: the growth was 56.7%.

In the case of `CCCCC1(CCC)C(=O)NC(=S)NC1=O`, the growth was 102%.

As to `Nc1ccc(Cl)cc1`, the growth was 99.2%.

As to `COc1ccc([As]=[As]c2ccc(OC)c(NCS(=O)(=O)O)c2)cc1NCS(=O)(=O)O` (stereo not drawn), the growth was 80%.

Turning to `CC1(C)C(C(=O)c2cn(CCCCF)c3ccccc23)C1(C)C`, the growth is 91.5%.

Take `O=[N+]([O-])c1ccc([Se]C2CCCCC2Cl)c([N+](=O)[O-])c1` (stereo not drawn): the growth is -41.3% (active).

On to `COP(=O)(OC)C(O)c1ccc(Cl)cc1` (stereo not drawn), for which the growth is 100%.

Consider `Cc1cnc(/C=C/C(=O)O)cc1-c1cc2c(cc1C)C(C)(C)CCC2(C)C`, for which the growth was 86.1%.

Turning to `COC(=O)[C@H](C[C@H](Cc1ccccc1)NC(=O)c1csc([C@@H](C[C@H](C(C)C)N(C)C(=O)[C@@H](NC(=O)[C@H]2CCCCN2C)C(C)C)OC(C)=O)n1)NC(=O)OCc1ccccc1`, the growth was 8.4% [8.5 µM] (active).

For `Cc1ccc2c(C(C[N+](=O)[O-])c3cccs3)c(-c3ccccc3)[nH]c2c1` (stereo not drawn), the growth was 7.69% (active).

For the compound `CCOC(=O)[C@@H](C)C[C@H](Cc1ccccc1)NC(=O)c1csc([C@@H](C[C@H](C(C)C)N(C)C(=O)[C@@H](NC(=O)[C@H]2CCCCN2C)C(C)(C)C)OC(C)=O)n1`, the growth was -8.4% (active).

As for `NC(=O)C(Br)c1ccccc1` (stereo not drawn), the growth was 97%.

In the case of `CC(=O)O[C@H](C[C@H](C(C)C)N(C)C(=O)[C@@H](NC(=O)[C@H]1CCCCN1C)C(C)C)c1nc(C(=O)N[C@@H](Cc2ccccc2)C[C@H](C)C(=O)O)c(CCOCc2ccccc2)s1`, the growth is -19.8% (active).

For `O=NN1CCCc2cccc(O)c21`, the growth was 31%.

For the compound `C#C[C@]1(OC(=O)CCCCCC)CC[C@H]2[C@@H]3CCC4=CC(=O)CC[C@@H]4[C@H]3CC[C@@]21C`, the growth was 32.2%.

In the case of `CC(=O)OC1C(OC/C2=C/C3[C@@H](C(C)C)CC=C(C)[C@@H]3CC(OC(=O)/C=C/c3cn(C)cn3)[C@]3(C)C=C[C@@]2(O)O3)OCC(O)C1O` (stereo partly drawn), the growth was -3.4% (active).

For `COC1CC2c3ccccc3C1C(C)=[N+]2C` (stereo not drawn), the growth was 94.2%.

On to `NC(=O)CNc1ccc([As]=[As]c2ccc(NCC(N)=O)cc2)cc1` (stereo not drawn), for which the growth is 94%.

Turning to `CCCCCN(CCCCC)CC(O)c1cc(Cl)ccc1OC` (stereo not drawn), the growth was 23.9%.

Consider `ClC1=C(Cl)C(Cl)(C2(Cl)C(Cl)=C(Cl)C(Cl)=C2Cl)C(Cl)=C1Cl`, for which the growth is 89.6%.

As to `CCOC(=O)[C@@H](C)C[C@H](Cc1ccccc1)NC(=O)c1nc([C@@H](C[C@H](C(C)C)N(C)C(=O)[C@@H](NC(=O)[C@H]2CCCCN2C)C(C)C)OC(C)=O)sc1CCOCc1ccccc1`, the growth is -33.6% (active).

As to `COC(=O)N[C@H]1CCc2c(Br)c(OC)c(OC)c(OC)c2-c2ccc(SC)c(=O)cc21`, the growth was 9.53% (active).

On to `O=C(CC1(O)C(=O)Nc2ccc(Br)cc21)c1ccc(C(=O)NCC2CCC3(CC2)OOC2(CCCCC2)OO3)cc1` (stereo not drawn), for which the growth was 69.1%.

`C=C1C(=O)O[C@H]2[C@H]1CC/C(COC(=O)C(=O)c1cn(Cc3ccccc3)c3ccccc13)=C\CC[C@@]1(C)O[C@@H]21`: the growth is 18.8%.

As to `O=C1C2C(C(=O)[N]1[Hg][c]1cccs1)C1(Cl)C(Cl)=C(Cl)C2(Cl)C1(Cl)Cl` (stereo not drawn), the growth was 58.3%.

For `O=C1CN=C(c2ccc(Cl)cc2)c2sccc2N1`, the growth is 96.5%.

Take `O=C1NC(=O)C(=Cc2cccn2CCCCCn2c3ccccc3c(=O)c3ccccc32)C(=O)N1`: the growth was 99.4%.

With `Nc1c(F)cc(-c2nc3cc(F)ccc3[se]2)cc1Br`, the growth was 74.5%.

Regarding `O=[N+]([O-])CC(c1ccccc1Cl)c1c(-c2ccccc2)[nH]c2ccccc12` (stereo not drawn), the growth was 24.3%.

For the compound `CC(CO)NC1CCCCC1` (stereo not drawn), the growth is 113%.

`OCCNC(Cc1ccccc1)c1ccc2c(c1)OCO2` (stereo not drawn): the growth is 90%.

With `Clc1cccc(N2COOC3(OOC2)C2CC4CC(C2)CC3C4)c1`, the growth was 86.1%.
